In the library only some 2.2% were active in any assay of this set; here they are far more common.
Cardiac RTF inh: cardiac RTF calcium desensitization; P19429+P45379; IANBD-labeled cardiac RTF, Ca2+ fluorescence; inhibition, % at 7.15 µM; 340,000 tested, 0.12% active; AID 493244;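 active = inhibition above the mean inhibition of all tested compounds plus 3 SD, cut at about 17% in these data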;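 note: assay run at fixed EC70 calcium of 1.6 mM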
CRFBP-R2 agonist: agonists of human CRF-binding protein/CRF-R2 receptor complex | HEK293 CRF-R2/CRF-BP, calcium dye fluorescence (FLIPR); percent of saturating CRF peptide response | AID 588473 | 350,000 tested, 0.46% active | activation, % at 13.2 µM;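 active = activation of at least 50%, plus an integration ratio under a set limit after plate pattern correction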
cardiac RTF act: increases calcium sensitivity of human cardiac regulated thin filaments; P19429+P45379; IANBD-labeled TnC RTF fluorescence at EC20 calcium; 0% EC20 calcium, 100% full calcium; activation, % at 7.2 µM; 340,000 tested, 0.24% active;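 active = activation above the mean over all tested compounds plus 3 SD, cut at about 30% in these data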;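 note: rise in fluorescence read as greater calcium sensitivity of cardiac thin filaments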
CRFBP-R2 block: antagonists of CRF-binding protein/CRF-R2 receptor complex; HEK293 CRF-R2/CRF-BP, CRF-induced calcium fluorescence; inhibition, % at 11.8 µM; 350,000 tested, 0.59% active;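 active = inhibition of the ligand-induced calcium signal above about 50% at the single tested concentration, limit read from the data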
Myeloid diff MLP: compounds promoting myeloid differentiation. ER-HoxA9 myeloid progenitors, lysozyme-GFP differentiation, flow cytometry. calls only at 10 µM. 360,000 tested, 1% active;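 active = normalized GFP-positive differentiation at or above the plate's own cutoff, the solvent-only control mean plus 3 SD; inconclusive = no clear call, values can overlap the other calls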;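 note: cells exposed to compound for four days before flow analysis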
Of the large screens only hits and unclear results are named; the others gave an inactive call.

CCCC(=O)Nc1nnc(Sc2ccc(N(C)C)cc2)s1	CRFBP-R2 block 69
CC1(C)CC(NC(=O)c2ccc(Cl)c(S(=O)(=O)N(Cc3ccccc3)c3ccccc3)c2)CC(C)(C)N1	none
CCN(CC)C(=O)[C@H]1CC(CC(=O)NC/C=C(\C)CCC=C(C)C)C(=O)N2CCc3c([nH]c4ccc(OC)cc34)[C@]12C (stereo partly drawn)	CRFBP-R2 block 78
COCCNc1nc2c(c(=O)n(Cc3cccc(Cl)c3)c(=O)n2C)n1C	Myeloid diff MLP active
CCN(CC)C(=O)C1CCN(S(=O)(=O)c2c(C)noc2/C=C/c2cccc(C)c2)CC1	Myeloid diff MLP active
COC(=O)CNC(=O)COC(=O)C(Cc1ccccc1)NC(=O)c1ccco1 (stereo not drawn)	CRFBP-R2 agonist 55
COc1cc(C(=O)NNC(=S)NC(=O)c2ccc(Cl)cc2)cc(OC)c1OC	none
Cc1nnc(SCCn2c(N3CCCC(C)C3)nc3c2c(=O)[nH]c(=O)n3C)s1 (stereo not drawn)	none
CN(C)S(=O)(=O)N1CCC(Oc2ccc(C(=O)N3CCCCCC3)cc2)CC1	Myeloid diff MLP active (no result: Cardiac RTF inh, cardiac RTF act)
Cc1ccc(CC(=O)O/N=C(\N)c2ccncc2)cc1	Myeloid diff MLP active
CC(=O)N1c2ccc(S(=O)(=O)N(C)CC(=O)NC3CCCC3)cc2CC1C (stereo not drawn)	CRFBP-R2 block 62.8
Cc1ccc2nc(C)cc(C(=O)N3CCCC(N4CCN(c5ccccc5C)CC4)C3)c2c1 (stereo not drawn)	none
O=C(CC[C@H]1O[C@@H](n2ccc(=O)[nH]c2=O)[C@H](O)[C@@H]1O)NCc1ccccc1	none (no result: Cardiac RTF inh, CRFBP-R2 agonist, cardiac RTF act, CRFBP-R2 block)
CN1C(=O)C(C)(C)c2cc(S(=O)(=O)N3CCN(c4cccc(Cl)c4)CC3)ccc21	Myeloid diff MLP active
Cc1ccc(CSCC(=O)Nc2cc(S(=O)(=O)N3CCOCC3)ccc2OC(C)C)cc1	CRFBP-R2 block 64
O=C1C=C(Nc2ccc(O)cc2)C(=O)c2ccccc21	Myeloid diff MLP active
O=C(O)CCCCCN1C(=O)/C(=C\c2ccc(-c3ccc(Cl)cc3)o2)SC1=S	CRFBP-R2 agonist 114, Myeloid diff MLP active
CC(=O)c1cccc(OCc2cc(C(=O)N3C[C@H]4CC[C@H]3C4)no2)c1	Myeloid diff MLP active
CCN1CCSc2ccc(C(=O)NCc3ccccc3F)cc21	CRFBP-R2 agonist 280, Myeloid diff MLP active
CCOc1ccccc1O[C@H](c1ccccc1)[C@H]1CNCCO1	none
CCOC(=O)c1sc(NC(=S)NC(=O)c2cccc(OC)c2)nc1C	CRFBP-R2 agonist 58 (no result: Myeloid diff MLP)
Cc1c(C(=O)C(=O)N2CC=C(c3ccccc3)CC2)c2ccccc2n1C	Myeloid diff MLP inconclusive
COCC(=O)N1CCC(Oc2ccc(C(=O)N(C)Cc3nccs3)cc2)CC1	none
CN(C)c1ccc(C(=O)/C=C/c2cccnc2)cc1	Myeloid diff MLP inconclusive
CC(=NCc1cccc(Cl)c1)c1nc(-c2ccco2)oc1O	Myeloid diff MLP active
O=c1nc(Nc2ccc(OCc3ccccc3)cc2)sc2ncccc12	Myeloid diff MLP active
COCCN1Cc2cccc(C(=O)Nc3cc(OC)ccc3OC)c2C1=O	CRFBP-R2 agonist 61
COc1ccc2nc(NN=C(C)c3ccccn3)cc(C)c2c1	Myeloid diff MLP inconclusive
O=C(CCN1C(=O)NC2(CCCC2)C1=O)Nc1ccc(-c2nc3ccccc3s2)cc1	Myeloid diff MLP active
O=c1oc2c(O)c(O)cc3c(=O)oc4c(O)c(O)cc1c4c23	Cardiac RTF inh 101.7
Cc1ccc(Nc2nc(N)nc(CN3CCN(C(=O)c4ccco4)CC3)n2)cc1Cl	none
CC(=O)c1cc(NC(=O)c2ccc(C)cc2)c(=O)oc1/C=C/N(C)C	CRFBP-R2 agonist 122.8, cardiac RTF act 36.1 (no result: Myeloid diff MLP)
Cc1ccc(S(=O)(=O)NCC(=O)OC(C)C(=O)NC2CCCCC2C)cc1C (stereo not drawn)	none
N#CC1=C(N)C(C#N)(C#N)[C@H](c2ccoc2)[C@H]2CN(Cc3ccccc3)CC=C12	cardiac RTF act 31
O=C(CCCN1C(=O)/C(=C/c2ccc3c(c2)OCO3)SC1=S)Nc1ccc(C(=O)O)cc1	none
O=C(O)C1Nc2c(O)cccc2C2C=CCC12 (stereo not drawn)	Cardiac RTF inh 34
O=C(COC(=O)c1ccncc1)Nc1cc(S(=O)(=O)N2CCOCC2)ccc1Cl	CRFBP-R2 block 67
COc1cccc(NC(=O)N(C)C[C@@H]2Oc3cc(Br)ccc3S(=O)(=O)N([C@@H](C)CO)C[C@H]2C)c1	none (no result: Cardiac RTF inh, cardiac RTF act)
CCOc1ccc(NC(=O)CN2CCCC2c2cccs2)cc1S(=O)(=O)N1CCCC1 (stereo not drawn)	none
CCOCCCNC(=O)C(c1ccc(Cl)cc1)N(Cc1ccc2c(c1)OCO2)C(=O)CNC(C)=O (stereo not drawn)	none
COc1ccc(N=Cc2c(O)[nH]c3ccccc23)cc1	Myeloid diff MLP inconclusive
O=c1[nH]c2ccc(N=Cc3c(O)ccc4cc(Br)ccc34)cc2[nH]1	cardiac RTF act 30
Cc1nc(SCC(=O)NCC2CCCO2)c2c3c(sc2n1)CCC3 (stereo not drawn)	none
CCOC(=O)CC(=O)CSc1nc(C)cc(C)c1C#N	none
CCN(C[C@H]1N[C@@](C)(C(=O)OC)[C@H]2C(=O)N(C)C(=O)[C@@H]12)S(=O)(=O)c1ccc(OC)cc1	none
O=C(O)c1cccc2cc(-c3ccccc3)oc(=O)c12	none
Cn1c2ccc(F)cc2c2nc3ccccc3nc21	none
CCNC(=S)N/N=C1\C(=O)c2cccc3cccc1c23	none
COc1ccc(CCCC(=O)Nc2ccc(F)cc2)cc1	none
N#Cc1cc2c(nc1SCC(=O)Nc1sc3c(c1C#N)CCC3)CCCC2	none
CCOC(=O)/C(C#N)=C/C=C1/C=CC=CN1C	none
COc1ccc(N2CCN(CC(=O)c3c[nH]c4ccccc34)CC2)cc1	none
O=C(CCc1nnc2ccc(NCc3ccco3)nn12)Nc1cccc(F)c1	Myeloid diff MLP inconclusive
CCOC(=O)c1ccc(Nc2nc(=O)c3cccnc3s2)cc1	none
CC(C)CC(NC(N)=O)C(=O)NCc1ccc(Cl)cc1 (stereo not drawn)	none
O=C(Nc1cc(C(F)(F)F)cc(C(F)(F)F)c1)O[C@@H]1c2ccccc2[C@@H]2Cc3csc[n+]3[C@H]12	none (no result: Cardiac RTF inh, CRFBP-R2 agonist, cardiac RTF act, CRFBP-R2 block)
C[C@H](NC(=O)c1cc2c(cn1)[nH]c1ccccc12)C(=O)O	none
CCOc1ccc(-n2c(=O)c3sccc3n(CC(=O)NCC3CCCO3)c2=O)cc1 (stereo not drawn)	none
Cc1cccc(C)c1NS(=O)(=O)c1cc2c3c(c1)CC(=O)N3CCC2	none

High-throughput results as filed in PubChem BioAssay.
